High-throughput results deposited in PubChem by National Center for Advancing Translational Sciences (NCATS).
IL-1B inflam inh – blocks inflammasome-driven IL-1 beta release; THP-1 LPS/ATP IL-1B secretion, AlphaLISA, 16 h; hits give low values; activity change, % at 57.5 µM; 360,000 tested, 4.7% active; AID 743279; in the data active = activity change below about -50%; inconclusive = mostly about -30% to -49%
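Secreted IL-1B measured by AlphaLISA bead assay after 16 h compound exposure of THP-1 cells; compounds (final up to 57.5 uM) added 1 h before LPS (250 ng/mL) and ATP (1.25 mM) stimulation; lower signal means less secretion.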
DT40 TDP1 CPT – DT40-hTDP1 cell growth loss with CPT; chicken DT40 Tdp1-/-;hTDP1 cells + 20 nM CPT, ATP luminescence, 48 h; Potency, µM (series often up to 46.2 µM), without a hit: at the highest dose activity change, negative = growth inhibition, actives largely listed as inhibitors; 420,000 tested, 12% active; also: potency is read from the fitted curve at half-maximal effect; nearly all actives have a fitted effect of over 55% in size
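Chicken DT40 Tdp1-/- cells stably complemented with human TDP1 were seeded at 400 cells/well in medium containing 20 nM camptothecin, exposed to pin-transferred compounds, and grown at 37 °C for at least 48 hr. Viability was read as ATP luminescence.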
DT40 TDP1 no CPT – qHTS for Inhibitors of human tyrosyl-DNA phosphodiesterase 1 (TDP1): qHTS in cells in absence of CPT; 420,000 tested, 15% active; DT40 Tdp1-/- hTDP1 cells, no CPT, ATP luminescence, 48 h; Potency, µM (doses to about 46.2 µM), inactives show at the highest dose activity change, negative = growth inhibition, most hits filed as inhibitors; also: potency is read from the fitted curve at half-maximal effect; nearly all actives have a fitted effect of over 55% in size
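Growth kinetics read by CellTiter-Glo luminescence after ≥48 hr at 37 °C. Cells: DT40 Tdp1-/- stably carrying human TDP1, 400 per well, compound exposure in the absence of CPT (DMSO vehicle).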
Six1-Eya2 inh – blocks human Six1 binding to Eya2 | activity change, % (no concentration beside the values) | AlphaScreen GST-Six1/His-Eya2 binding, biochemical; hits give low values | Q15475+O00167 | 360,000 tested, 0.56% active; in the data active = activity change below about -65%; inconclusive = mostly about -30% to -63%
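AlphaScreen luminescence read after one hour at 37 °C in darkness. Pin-transferred compounds met GST-Six1 and His-Eya2 protein (5X stock 250 nM/500 nM) plus glutathione donor and Ni-chelate acceptor beads (5X, 50 ug/mL).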
TDP1 block – TDP1 (human) enzyme inhibition. Q9NUW8. Potency, µM (highest dose often 130 µM), for inactives: at the top dose activity change, negative = inhibition, hits mostly inhibitors. recombinant TDP1, AlphaScreen DNA substrate cleavage. 350,000 tested, 0.28% active; also: potency is read from the fitted curve at half-maximal effect; nearly all actives have a fitted effect of over 40% in size
Target sequence (Q9NUW8 whole entry, looked up): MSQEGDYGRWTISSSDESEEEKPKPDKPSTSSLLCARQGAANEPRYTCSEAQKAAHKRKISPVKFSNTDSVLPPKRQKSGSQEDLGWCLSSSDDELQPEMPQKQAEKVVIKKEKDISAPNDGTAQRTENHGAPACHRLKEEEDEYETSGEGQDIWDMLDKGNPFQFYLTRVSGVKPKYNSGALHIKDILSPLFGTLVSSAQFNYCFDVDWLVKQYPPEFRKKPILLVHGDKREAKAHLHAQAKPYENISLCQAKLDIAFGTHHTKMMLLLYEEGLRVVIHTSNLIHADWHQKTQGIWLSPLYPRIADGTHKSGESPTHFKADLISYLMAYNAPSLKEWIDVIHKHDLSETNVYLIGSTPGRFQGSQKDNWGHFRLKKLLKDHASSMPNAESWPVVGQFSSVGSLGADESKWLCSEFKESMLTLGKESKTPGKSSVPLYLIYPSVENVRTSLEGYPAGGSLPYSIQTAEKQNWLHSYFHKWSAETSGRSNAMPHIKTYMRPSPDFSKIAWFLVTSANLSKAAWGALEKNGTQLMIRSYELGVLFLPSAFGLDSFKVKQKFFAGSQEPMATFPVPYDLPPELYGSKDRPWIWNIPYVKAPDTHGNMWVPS
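Tdp1 1 nM final; 15 min RT w/ cpd; substrate 15 nM, 5 min; beads 10 ug/ml, 10 min; AlphaScreen read. Neg ctrl: no enzyme.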
CtBP-E1A inh – inhibitors of CtBP/E1A interaction. AlphaScreen GST-E1A/His-CtBP binding, 1536-well; hits give low values. activity change, % (no concentration beside the values). 340,000 tested, 0.49% active. AID 651724; in the data active = activity change below about -65%; inconclusive = mostly about -30% to -63%
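Steps: dispense buffer (Tris pH 8.0, NaCl 300 mM, TCEP 1 mM, BSA, Tween 20); add 5X protein mix (GST-E1A, His-CtBP, 125 nM each); pin 23 nL compound; 2 h at 37 °C, dark; add 5X beads (50 ug/mL); 1 h; read.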
Active calls of the source: *; [ ] = another dose, or the depositor's remark. A selection: hits, their analogues and other compounds. The true share with any hit is near 18%. Unless noted, calls follow the shape of the dose curve; as a rule, active = well fitted curve in the direction sought with a large enough effect; inconclusive = small, poorly fitted or top-dose-only effect, or another doubt; inactive = no such curve, though single readings can be large; an effect the other way counts as inactive or inconclusive. % is scaled to controls: 0 for no effect and ±100 for the full control effect.

`Cc1ccc(CNC(=O)c2ccc3c(c2)NC(=O)C(CS(=O)(=O)Cc2cccc(F)c2)N3)cc1` (stereo not drawn) gave DT40 TDP1 CPT -10%, DT40 TDP1 no CPT 4% and TDP1 block 7%.
Screening CC(C)(C)S(=O)(=O)/C(C#N)=N/Nc1ccc(S(N)(=O)=O)cc1 returned IL-1B inflam inh 14, DT40 TDP1 CPT 2%, DT40 TDP1 no CPT -10%, Six1-Eya2 inh 6, TDP1 block 5% and CtBP-E1A inh 8.
Screening C[C@@H]1CN([C@H](C)CO)C(=O)c2c(c3ccccc3n2C)-c2ccccc2CO[C@H]1CN(C)Cc1ccc(Oc2ccccc2)cc1 returned IL-1B inflam inh -20, DT40 TDP1 CPT inconclusive, DT40 TDP1 no CPT 26µM*, Six1-Eya2 inh -15 and CtBP-E1A inh -8.
`Cc1ccc(C)c(S(=O)(=O)N2CCCC2CNC(=O)C(=O)NC2CCCC2)c1` (stereo not drawn) gave IL-1B inflam inh 1, DT40 TDP1 CPT -8%, DT40 TDP1 no CPT -32%, Six1-Eya2 inh 11 and CtBP-E1A inh 1.
`CCOC(=O)N1CCN(CCC(=O)Nc2ccc(Br)cc2)CC1` gave IL-1B inflam inh 26, DT40 TDP1 CPT -13%, DT40 TDP1 no CPT -28%, Six1-Eya2 inh -2, TDP1 block 5% and CtBP-E1A inh -10.
`COc1ccccc1C(=O)OCCc1ccccc1` gave IL-1B inflam inh -8, DT40 TDP1 CPT 1%, DT40 TDP1 no CPT -7%, Six1-Eya2 inh 1 and CtBP-E1A inh 13.
Screening COc1cccc(NC(=O)CSc2nc3n[nH]c(C)c3c(=N)n2-c2cccc(OC)c2)c1 returned IL-1B inflam inh -51*, DT40 TDP1 CPT 23µM*, DT40 TDP1 no CPT 21µM*, Six1-Eya2 inh inconclusive, TDP1 block 6% and CtBP-E1A inh inconclusive.
Screening C=CCN1C=CC(=O)[C@@H](OC(=O)Nc2ccc(Br)cc2)[C@H]1c1ccccc1Br returned IL-1B inflam inh -20, DT40 TDP1 CPT 23µM*, DT40 TDP1 no CPT inconclusive, Six1-Eya2 inh -11 and CtBP-E1A inh -2.
`N#CC(=C1NC(=O)c2ccccc21)c1nc2ccccc2n1CCO` gave IL-1B inflam inh -74*, DT40 TDP1 CPT inconclusive, DT40 TDP1 no CPT 8.2µM*, Six1-Eya2 inh 6 and CtBP-E1A inh 9.
NC(=O)/C(=C/c1ccco1)C(N)=S was read as IL-1B inflam inh -12, DT40 TDP1 CPT 0%, DT40 TDP1 no CPT 5%, Six1-Eya2 inh 0, TDP1 block 10µM* and CtBP-E1A inh -1.
Screening COc1cc2c(cc1OC)C(COc1ccc3c(C)cc(=O)oc3c1)N(C(=O)c1ccc(C)c(C)c1)CC2 (stereo not drawn) returned DT40 TDP1 CPT inconclusive, DT40 TDP1 no CPT 16µM* and TDP1 block -6%.
Screening CC(OC(=O)C1CC1C)C(=O)Nc1ncc(Cl)cc1Cl (stereo not drawn) returned IL-1B inflam inh 4, DT40 TDP1 CPT 11%, DT40 TDP1 no CPT 2%, Six1-Eya2 inh 10 and CtBP-E1A inh 4.
`COc1cc([C@@H]2CC=C(C(=O)O)[C@H](c3ccc(F)cc3)N2S(=O)(=O)c2ccc(C)cc2)cc(OC)c1OC` gave IL-1B inflam inh 25, DT40 TDP1 CPT -8%, DT40 TDP1 no CPT 2%, Six1-Eya2 inh 2 and TDP1 block 4%.
COc1ccc(OC)c(NC(=O)C2CCN(C(=O)c3cccs3)CC2)c1 was read as IL-1B inflam inh 0, DT40 TDP1 CPT -3%, DT40 TDP1 no CPT -17%, Six1-Eya2 inh -9, TDP1 block 5% and CtBP-E1A inh -2.
For COc1ccc(C2=NOC(C(=O)N3CCN(C(=O)c4ccco4)CC3)C2)cc1OC (stereo not drawn) the results were IL-1B inflam inh -1, DT40 TDP1 CPT -13%, DT40 TDP1 no CPT 23%, Six1-Eya2 inh 7, TDP1 block 0% and CtBP-E1A inh -5.
Screening N#C/C(=N/Nc1ccc(OC(F)(F)F)cc1)C(N)=S returned IL-1B inflam inh -64*, DT40 TDP1 CPT 2.3µM*, DT40 TDP1 no CPT 1.6µM*, Six1-Eya2 inh -14 and TDP1 block 8%.
NS(=O)(=O)c1ccc(CNC(=O)c2cc(=O)[nH]c3ccccc23)cc1 was read as IL-1B inflam inh 28, DT40 TDP1 CPT 2%, DT40 TDP1 no CPT 10%, Six1-Eya2 inh 1, TDP1 block 0% and CtBP-E1A inh -6.
`COc1ccc(CCNC(=O)C2CCCN(c3nc4c(C)cc(C)cc4s3)C2)cc1OC` (stereo not drawn) gave DT40 TDP1 CPT 21µM*, DT40 TDP1 no CPT 13µM* and TDP1 block -2%.
Cc1nccn1CC1CCC2C(C1=O)c1ccccc1N2C (stereo not drawn) was read as DT40 TDP1 CPT 17%, DT40 TDP1 no CPT 3% and TDP1 block 5%.
`CCC(=O)NC(=S)NNC(=O)c1ccc(OC)cc1` gave IL-1B inflam inh 56, DT40 TDP1 CPT 29µM*, DT40 TDP1 no CPT 22µM*, Six1-Eya2 inh -7, TDP1 block 0% and CtBP-E1A inh 8.
COc1cc(C(F)(F)F)c(C(=O)N(C)Cc2cccc(Cl)c2)cn1 was read as IL-1B inflam inh 11, DT40 TDP1 CPT -22%, DT40 TDP1 no CPT inconclusive, Six1-Eya2 inh 17, TDP1 block 0% and CtBP-E1A inh 9.
For CCc1ccccc1N(CC)C(=O)CCc1nc(-c2ccc(C)cc2)no1 the results were IL-1B inflam inh inconclusive, DT40 TDP1 CPT 23µM*, DT40 TDP1 no CPT 23µM*, Six1-Eya2 inh 14, TDP1 block 4% and CtBP-E1A inh 25.
Cn1c(NCc2ccco2)nc2c1c(=O)n(Cc1ccc(Cl)c(Cl)c1)c(=O)n2C was read as IL-1B inflam inh inconclusive, DT40 TDP1 CPT inconclusive, DT40 TDP1 no CPT 18µM*, Six1-Eya2 inh -8, TDP1 block 3% and CtBP-E1A inh -1.
Screening CC1=NN(C(=O)c2csc(C)c2C)C(O)(C(F)(F)F)C1 (stereo not drawn) returned IL-1B inflam inh 0, DT40 TDP1 CPT 0.65µM*, DT40 TDP1 no CPT 0.92µM*, Six1-Eya2 inh 0, TDP1 block 1% and CtBP-E1A inh 2.
Screening CCN(CC)S(=O)(=O)c1ccc(/C(O)=C2/C(=O)C(=O)N(CCOC)C2c2ccccc2)cc1 (stereo not drawn) returned IL-1B inflam inh 5, DT40 TDP1 CPT 0%, DT40 TDP1 no CPT -9%, Six1-Eya2 inh 7, TDP1 block 2% and CtBP-E1A inh 14.
Screening COc1ccc(C(C(=O)NCC2CCCO2)N(C(=O)CNC(=O)c2ccco2)c2ccc(C)c(C)c2)cc1OC (stereo not drawn) returned IL-1B inflam inh 15, DT40 TDP1 CPT 3%, DT40 TDP1 no CPT -5%, Six1-Eya2 inh 1 and CtBP-E1A inh 24.
